# Screening data as filed in PubChem.
# Shown are actives, neighbours in structure and some others; about 27% of the full set was active somewhere.
# CYP2C19 inhib = blockers of cytochrome P450 2C19 activity – biochemical, luminescence, ADME assay, primary screen. 21% of 96,000 active. CYP2C19 Supersomes, luciferin-H EGE luminescence, 30 min. P33261. inhibition, % at 5 µM;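 active = CYP2C19 inhibition above a set limit at 5 µM in the primary screen, cut at about 50% in these data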;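 note: plate controls were negative control wells for no effect and 2.5 mM tranylcypromine positive control for full effect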
# CYP2C19 act = human CYP2C19 activators, primary screen, biochemical, luminescence; 96,000 tested, under 10 active; Cytochrome P450 2C19 (Homo sapiens), P33261; recombinant CYP2C19, luciferin-H EGE luminescence; hits give high values; 0 = fully inhibited enzyme, 1 = untreated enzyme; AID 1025, 2008; activation factor at 5 µM;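 active = activation factor of at least 2 at 5 µM in the primary screen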;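 note: 0 = wells with 2.5 mM tranylcypromine and 1 = vehicle-only wells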
# CYP2C9 inhib = blockers of cytochrome P450 2C9 activity – biochemical, luminescence, ADME assay, primary screen; P11712; CYP2C9 Supersomes, luciferin-H conversion; inhibition, % at 5 µM; 20% of 96,000 active; AID 777, 2007;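 active = blocking of liver enzyme CYP2C9 beyond about 50% at 5 µM, limit read from the data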
# Target sequence (P11712 whole entry, looked up): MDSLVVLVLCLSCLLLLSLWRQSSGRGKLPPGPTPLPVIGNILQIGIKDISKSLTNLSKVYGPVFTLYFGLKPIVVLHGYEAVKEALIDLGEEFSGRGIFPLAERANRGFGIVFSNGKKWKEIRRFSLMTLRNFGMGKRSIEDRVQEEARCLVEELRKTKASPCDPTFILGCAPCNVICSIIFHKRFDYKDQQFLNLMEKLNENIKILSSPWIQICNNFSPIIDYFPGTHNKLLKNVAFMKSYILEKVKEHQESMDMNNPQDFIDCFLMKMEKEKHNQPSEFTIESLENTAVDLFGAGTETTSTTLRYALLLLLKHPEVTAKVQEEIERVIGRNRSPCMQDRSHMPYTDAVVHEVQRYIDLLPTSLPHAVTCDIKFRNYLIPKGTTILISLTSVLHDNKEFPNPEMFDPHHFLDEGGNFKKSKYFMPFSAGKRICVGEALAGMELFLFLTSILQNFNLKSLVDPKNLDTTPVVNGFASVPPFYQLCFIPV
# CYP2C9 activ = human CYP2C9 activators, primary screen, biochemical, luminescence; Cytochrome P450 2C9 (Homo sapiens), P11712; recombinant CYP2C9, luciferin-H conversion; hits give high values; factor 1 = untreated enzyme, 0 = blocked; activation factor at 5 µM; 1.4% of 96,000 active; AID 1024, 2008;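 active = activation factor of 2 or more for CYP2C9 at a 5 µM dose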;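 note: 0 = sulfaphenazole-blocked wells and 1 = vehicle-only wells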
# sEH activator = soluble epoxide hydrolase activators, primary screen, biochemical, human sEH. Bifunctional epoxide hydrolase 2 (Homo sapiens), P34913. purified human sEH enzymatic activity, activator screen. activation, % at 2 µM. 0.04% of 91,000 active; in the data active = activation above about 37%
# sEH inh = soluble epoxide hydrolase inhibitors, primary screen, biochemical, human sEH. Bifunctional epoxide hydrolase 2 (Homo sapiens), P34913. recombinant human sEH enzymatic activity assay. inhibition, % at 2 µM. 0.34% of 91,000 active. AID 707, 2007; in the data active = inhibition above about 80%
# Active calls of the source: *; . = no result shown.
SMILES,CYP2C19 inhib,CYP2C19 act,CYP2C9 inhib,CYP2C9 activ,sEH activator,sEH inh
COC(=O)c1cc(OC)c(OC)cc1NC(=O)c1ccc(OC)cc1,-1,1,-12,1.1,2,-1
COc1ccc(N(CC(=O)O)S(=O)(=O)c2cccnc2)cc1,-20,1.2,-23,1.2,13,-16
COc1ccc(Cn2ccnc2)cc1Br,92*,0.1,88*,0.1,-4,6
Cc1nc(SCC(=O)CC(=O)OC(C)C)c(C#N)c(C)c1C,64*,0.4,23,0.8,16,-13
COc1ccc(Nc2nc(N3CCCC3)c3ccccc3n2)cc1,13,0.9,-2,1,.,.
CC(Sc1n[nH]c(N)n1)c1nc2scc(-c3cccs3)c2c(=O)[nH]1 (configuration not stated),19,0.8,59*,0.4,2,-2
Cc1cc(NC(=O)CSc2nc3ccccc3c(=O)n2CCCC(=O)NCc2ccccc2)n[nH]1,87*,0.1,78*,0.2,-43,42
Cc1nnc(N(CCC#N)CCC#N)s1,5,0.9,10,0.9,-3,4
O=S(=O)(c1cccs1)n1nnc2ccccc21,5,0.9,-87,1.9,5,-6
CCC(=O)Nc1cccc(C(=O)OCC(=O)c2ccccc2Cl)c1,27,0.7,-236,3.4*,-6,5
Cc1ccc(S(=O)(=O)CCc2nc3ccccc3s2)cc1C,58*,0.4,29,0.7,4,-1
CCCCOc1nc2ccccc2nc1C(C#N)S(=O)(=O)c1ccccc1 (configuration not stated),78*,0.2,77*,0.2,-2,2
COc1ccc(C(=O)N(C(C)C)C(C)C)c(OC)c1,4,1,10,0.9,10,-11
Cc1cc(NC(=O)CCC(=O)N(C2CC2)C2(C(=O)NC3CCCC3)CCC(C)CC2)no1 (configuration not stated),59*,0.4,71*,0.3,9,-10
O=C(CSc1nc2ccccc2s1)CSc1nc2ccccc2s1,-1,1,32,0.7,12,-14
O=C(NCc1ccco1)c1nnc(Cc2ccc(Cl)cc2)o1,23,0.8,-31,1.3,4,-3
CCOC(=O)c1sc(NC(=O)CSc2nnnn2-c2ccc(C)cc2C)nc1C,-2,1,6,0.9,.,.
CCCn1c(SCC(=O)Nc2cccc(C(=O)OC)c2)nnc1-c1cccnc1,43,0.6,51*,0.5,2,-4
CCn1c(CCNC(=O)c2cccs2)nnc1SCC(=O)c1ccc(OC)cc1,.,.,.,.,17,-15
O=C(COC(=O)c1ccco1)c1ccc2ccccc2c1,31,0.7,27,0.7,4,-4
OCc1nc2ccccc2n1C/C=C/c1ccccc1,92*,0.1,60*,0.4,1,-2
CN1CCN(C2CCCCCC2)CC1,.,.,.,.,5,-2
Cn1ccnc1SC(=O)N1c2ccccc2Sc2ccccc21,84*,0.2,97*,0,6,-4
O=C(COC(=O)C12CC3CC(CC(O)(C3)C1)C2)N1CCN(S(=O)(=O)c2ccc(Cl)cc2)CC1,.,.,.,.,-5,7
O=C(Nc1cccc(-c2cn3ccccc3n2)c1)C1CC1,7,0.9,15,0.9,8,-8
SMILES,CYP2C19 inhib,CYP2C19 act,CYP2C9 inhib,CYP2C9 activ,sEH activator,sEH inh
O=C(CSc1nnc(-c2ccc(F)cc2)o1)Nc1ccc(S(=O)(=O)N2CCCC2)cc1,6,0.9,18,0.8,-22,23
Cc1ccc(SC(C)c2nc(-c3ccccc3)no2)cc1 (configuration not stated),90*,0.1,85*,0.2,19,-16
Cc1occc1C(=O)NCc1ccccc1F,45,0.5,51*,0.5,9,-3
Cc1ccc(-c2nn(C)c(=O)c3ccccc23)cc1S(=O)(=O)N1CCCC1,51*,0.5,63*,0.4,-9,8
CCS(=O)(=O)N1CCN(S(=O)(=O)c2ccc(F)cc2)CC1,.,.,.,.,5,0
CN1CCN(C(=O)c2ccc(CN3CCOCC3)cc2)CC1,-12,1.1,-22,1.2,.,.
